Rows were chosen to be rich in hits. Some 11% of all compounds tested hit in one or more screens of this group.
USP30 block – human USP30 deubiquitinase inhibition | AID 1645860 | 5.3% of 47,000 active | inhibition, % at 25 µM | purified USP30, Ub-rhodamine cleavage fluorescence
OTUD3 inh – human OTUD3 deubiquitinase inhibition; Q5T2D3; purified OTUD3, Ub-rhodamine fluorescence, 2 h; inhibition, % at 25 µM; 0.7% of 47,000 active; AID 1645858
USP17 block – human USP17-like deubiquitinase inhibition | AID 1645855 | purified USP17, Ub-rhodamine cleavage fluorescence, 3 h | 6.5% of 47,000 active | A8MUK1 | inhibition, % at 50 µM
USP28 inh – human USP28 deubiquitinase inhibition; purified USP28, Ub-rhodamine cleavage fluorescence, 30 min; inhibition, % at 25 µM; AID 1645857; 3% of 47,000 active
Target sequence (Q96RU2 whole entry, looked up): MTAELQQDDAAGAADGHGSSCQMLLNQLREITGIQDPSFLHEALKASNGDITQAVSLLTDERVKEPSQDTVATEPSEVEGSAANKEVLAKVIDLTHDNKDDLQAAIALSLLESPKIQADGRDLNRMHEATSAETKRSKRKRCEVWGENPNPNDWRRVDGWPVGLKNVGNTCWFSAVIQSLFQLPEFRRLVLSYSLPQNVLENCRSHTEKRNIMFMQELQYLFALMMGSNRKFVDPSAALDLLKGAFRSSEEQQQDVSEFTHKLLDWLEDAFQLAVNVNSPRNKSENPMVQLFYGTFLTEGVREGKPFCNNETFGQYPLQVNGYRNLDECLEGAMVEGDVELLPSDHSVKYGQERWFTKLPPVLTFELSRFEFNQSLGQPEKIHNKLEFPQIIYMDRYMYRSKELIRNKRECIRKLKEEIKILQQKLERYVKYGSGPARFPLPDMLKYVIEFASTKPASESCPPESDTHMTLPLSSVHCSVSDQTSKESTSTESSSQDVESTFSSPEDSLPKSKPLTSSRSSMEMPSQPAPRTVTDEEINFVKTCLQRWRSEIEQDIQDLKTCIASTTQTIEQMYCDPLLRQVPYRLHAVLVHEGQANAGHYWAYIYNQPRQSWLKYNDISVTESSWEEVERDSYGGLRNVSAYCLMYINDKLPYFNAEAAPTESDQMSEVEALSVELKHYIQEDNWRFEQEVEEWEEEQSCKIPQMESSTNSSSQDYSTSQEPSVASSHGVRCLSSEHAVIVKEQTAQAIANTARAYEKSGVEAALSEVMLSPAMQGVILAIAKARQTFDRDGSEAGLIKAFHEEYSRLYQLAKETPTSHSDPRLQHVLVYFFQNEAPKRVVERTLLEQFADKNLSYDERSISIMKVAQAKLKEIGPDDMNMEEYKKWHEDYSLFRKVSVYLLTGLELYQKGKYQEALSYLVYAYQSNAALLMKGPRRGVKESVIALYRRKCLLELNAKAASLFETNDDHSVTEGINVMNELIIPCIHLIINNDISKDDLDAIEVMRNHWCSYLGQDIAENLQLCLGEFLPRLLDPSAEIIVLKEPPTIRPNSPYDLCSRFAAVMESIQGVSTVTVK
Hits are given with their value. No stated cut-off is given here; in the data, active means inhibition above about 30%; inactive means the rest.

Screening Cc1ccc(Cn2nnc3c(=O)[nH]c(C4CCN(C(=O)c5ccccc5)CC4)nc32)cc1 returned USP30 block 43.4, OTUD3 inh inactive, USP17 block inactive and USP28 inh inactive.
Screening O=C(Nc1ccc(F)cc1F)c1cc([N+](=O)[O-])ccc1N1CCCCC1 returned USP30 block inactive, OTUD3 inh inactive, USP17 block inactive and USP28 inh inactive.
For Cc1cc(=O)n2[nH]c(CNc3ccc(C)c(Cl)c3)nc2n1 the results were USP30 block inactive, OTUD3 inh inactive, USP17 block inactive and USP28 inh inactive.
`CCNc1nc(SCC(C)=O)nc2sc3c(c12)CCC(C)C3` (configuration not stated) gave USP30 block 34, OTUD3 inh inactive, USP17 block 58 and USP28 inh inactive.
O=C(Cc1ccc(-n2c(=O)c3ccccc3n(Cc3cccc(F)c3)c2=O)cc1)NC1CCCC1 was read as USP30 block inactive, OTUD3 inh inactive, USP17 block inactive and USP28 inh inactive.
Screening NC(=O)C1CCN(C(=O)c2occc2COc2ccccc2)CC1 returned USP30 block inactive, OTUD3 inh inactive, USP17 block inactive and USP28 inh inactive.
Screening Cc1cccc(CNS(=O)(=O)c2ccc(-c3cc(C)no3)s2)c1 returned USP30 block inactive, OTUD3 inh inactive, USP17 block 36 and USP28 inh inactive.
`Fc1ccccc1Cc1nc(-c2ccc3nncn3c2)no1` gave USP30 block inactive, OTUD3 inh inactive and USP28 inh 53.
`O=S(=O)(c1ccccc1Cl)N1CCN(c2ccc3nnc(-c4ccco4)n3n2)CC1` gave USP30 block 38, OTUD3 inh inactive, USP17 block 72 and USP28 inh 34.
Screening O=C(Cn1c(-c2nc(-c3ccccc3)no2)cccc1=O)Nc1ccccc1 returned USP30 block inactive, OTUD3 inh inactive, USP17 block 34 and USP28 inh inactive.
Screening Cc1nc(-c2noc3ccc(C(=O)N4CCCC4)cc23)co1 returned USP30 block 30, OTUD3 inh inactive, USP17 block inactive and USP28 inh inactive.
CCOc1ccc(-c2ccc3nnc(SCC(=O)Nc4ccc(F)cc4)n3n2)cc1 was read as USP30 block 33, OTUD3 inh inactive and USP28 inh inactive.
For Cc1noc(-c2cc(=O)n(CC(=O)Nc3ccc(F)cc3F)c3ccccc23)n1 the results were USP30 block inactive, OTUD3 inh inactive, USP17 block inactive and USP28 inh inactive.
Screening Cc1cc(C)n(-c2ccnc(N3CCC(C(=O)N4CCN(c5ccccn5)CC4)CC3)n2)n1 returned USP30 block inactive, OTUD3 inh inactive, USP17 block inactive and USP28 inh 30.
For O=C(NC1CCN(c2cc(-c3ccc(F)cc3)[nH]n2)CC1)c1cnccn1 the results were USP30 block inactive, OTUD3 inh inactive, USP17 block inactive and USP28 inh inactive.
`N#Cc1ccccc1OCC(=O)N1CCCc2ccccc21` gave USP30 block inactive, OTUD3 inh inactive, USP17 block inactive and USP28 inh inactive.
Screening O=C(c1cc(Cl)ccc1Cl)N1CCN(c2ccc3nnc(-c4ccco4)n3n2)CC1 returned USP30 block inactive, OTUD3 inh inactive, USP17 block 61 and USP28 inh inactive.
For Cc1ocnc1C(=O)N[C@@H]1C[C@@H](Oc2cccc(F)c2)[C@H](O)[C@H]1O the results were USP30 block inactive, OTUD3 inh inactive, USP17 block inactive and USP28 inh inactive.
`Cc1cc(C)c(C)c(Oc2coc3cc(O)ccc3c2=O)c1` gave USP30 block inactive, OTUD3 inh inactive, USP17 block inactive and USP28 inh 34.
`Nc1c(-c2ccc3c(c2)OCO3)nc2ccccn12` gave OTUD3 inh inactive and USP17 block inactive.
For CC12CCc3occc3C1CCC13CC(CCC12)C(O)(CO)C3 (configuration not stated) the results were USP30 block inactive, OTUD3 inh inactive, USP17 block inactive and USP28 inh inactive.
COc1ccc(OCC(=O)NC(c2ccccc2)c2ccccc2)c(C(C)=O)c1 was read as USP30 block inactive, OTUD3 inh inactive, USP17 block inactive and USP28 inh inactive.
Screening CCc1ccc(-c2cn3ccn(-c4ccccc4OC)c(=O)c3n2)cc1 returned USP30 block inactive, OTUD3 inh inactive, USP17 block inactive and USP28 inh inactive.
`O=C(Cc1cccs1)Nc1nnc(SCc2ccc([N+](=O)[O-])cc2)s1` gave USP30 block inactive, OTUD3 inh inactive, USP17 block inactive and USP28 inh inactive.
Screening Cc1ccc(Nc2nc(Nc3ccc(F)cc3)nc3nccnc23)cc1C returned USP30 block inactive, OTUD3 inh inactive, USP17 block inactive and USP28 inh inactive.
CC(=O)N1CCc2cc(S(=O)(=O)NCCC(=O)Nc3ccc(C)cc3C)ccc21 was read as USP30 block inactive, OTUD3 inh inactive, USP17 block inactive and USP28 inh inactive.
`Cc1ccc(NC(=O)c2nnn(CC(=O)Nc3cccc(C)c3C)c2N)cc1C` gave USP30 block 38, OTUD3 inh inactive, USP17 block inactive and USP28 inh inactive.
Screening NC(=O)c1ccccc1NC(=O)COc1ccc2c(c1)oc(=O)c1ccccc12 returned USP30 block inactive, OTUD3 inh inactive, USP17 block inactive and USP28 inh inactive.
`O=C(CCCc1c[nH]c2ccccc12)N1CCN(S(=O)(=O)c2ccc(Br)cc2)CC1` gave USP30 block inactive, OTUD3 inh inactive, USP17 block inactive and USP28 inh inactive.
CC(C)CCn1c(=O)c2ccccc2n2c(CCC(=O)NCCN3CCOCC3)nnc12 was read as USP30 block inactive, OTUD3 inh inactive, USP17 block inactive and USP28 inh inactive.
Screening C1=CCC(CN2CCN(Cc3ccc4c(c3)OCO4)CC2)CC1 (configuration not stated) returned USP30 block inactive, OTUD3 inh inactive, USP17 block inactive and USP28 inh inactive.
`Cc1cc(C)c2c(N)c(C(=O)Nc3ccccc3Br)sc2n1` gave OTUD3 inh inactive and USP17 block 77.
C=C(C)Cn1c(N2CCC(Cc3ccccc3)CC2)nc2c1c(=O)[nH]c(=O)n2C was read as USP30 block 37, OTUD3 inh inactive, USP17 block inactive and USP28 inh inactive.
For O=C(Cn1c(=O)nc(-c2ccccc2)c2ccccc21)NCc1ccc2c(c1)OCO2 the results were USP30 block inactive, OTUD3 inh inactive, USP17 block 68 and USP28 inh 31.
`Cc1nc(C2CCCN2C(=O)c2ccccn2)nc2c1CCC(=O)N2Cc1ccc(F)cc1` (configuration not stated) gave USP30 block inactive, OTUD3 inh inactive, USP17 block inactive and USP28 inh inactive.

Assay outcomes deposited in PubChem by Buhrlage Lab, Dana-Farber Cancer Institute and Novartis Institutes for BioMedical Research (Cambridge, Mass).
